From PubChem BioAssay AID1159580 (chemical genetic matrix, 2015)
The whole screen tested about 5,500 compounds, of which about 2,000 (36%) were called active. About 18% were inconclusive and are not listed. No stated cut-off is given here; in the data, active means normalized growth mostly below about 0.91 (no sharp cut-off); inconclusive means no clear call, values can overlap the other calls; inactive means mostly above about 0.92. Some of the results follow.

Assay: chemical genetic growth profiling, strain panel (AID 1159580);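 further: tested at 20 µM; growth read once vehicle control cultures reached saturation at 30 °C; 1 = growth at the plate median or of vehicle wells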
Settings: S. cerevisiae deletion strains, growth OD
[1] = locus YBL105C, strain PKC1, stronger effect = lower value
[2] = locus YBR135W, strain CKS1, stronger effect = lower value
[3] = locus YBR160W, strain CDC28, stronger effect = lower value
[4] = locus YDL017W, strain CDC7, stronger effect = lower value
[5] = locus YDL028C, strain MPS1, stronger effect = lower value
[6] = locus YDL108W, strain KIN28, stronger effect = lower value
[7] = locus YDL132W, strain cdc53, stronger effect = lower value
[8] = locus YDL214C, strain PRR2, stronger effect = lower value
[9] = locus YDR052C, strain DBF4, stronger effect = lower value
[10] = locus YDR054C, strain cdc34, stronger effect = lower value
[11] = locus YDR477W, strain SNF1, stronger effect = lower value
[12] = locus YER123W, strain YCK3, stronger effect = lower value
[13] = locus YER133W, strain GLC7, stronger effect = lower value
[14] = locus YFL029C, strain CAK1, stronger effect = lower value
[15] = locus YFR003C, strain YPI1, stronger effect = lower value
[16] = locus YFR028C, strain CDC14, stronger effect = lower value
[17] = locus YGR040W, strain KSS1, stronger effect = lower value
[18] = locus YGR052W, strain FMP48, stronger effect = lower value
[19] = locus YGR092W, strain DBF2, stronger effect = lower value
[20] = locus YHR030C, strain SLT2, stronger effect = lower value
[21] = locus YHR079C, strain IRE1, stronger effect = lower value
[22] = locus YHR082C, strain KSP1, stronger effect = lower value
[23] = locus YHR205W, strain SCH9, stronger effect = lower value
[24] = locus YIL147C, strain SLN1, stronger effect = lower value
[25] = locus YJL095W, strain BCK1, stronger effect = lower value
[26] = locus YJL128C, strain PBS2, stronger effect = lower value
[27] = locus YJL157C, strain FAR1, stronger effect = lower value
[28] = locus YJR066W, strain TOR1 (second series), stronger effect = lower value
[29] = locus YJR066W, strain TOR1, stronger effect = lower value
[30] = locus YKL048C, strain ELM1, stronger effect = lower value
[31] = locus YKL067W, strain YNK1, stronger effect = lower value
[32] = locus YKL101W, strain HSL1, stronger effect = lower value
[33] = locus YKL203C, strain TOR2, stronger effect = lower value
[34] = locus YLR113W, strain HOG1, stronger effect = lower value
[35] = locus YLR133W, strain CKI1, stronger effect = lower value
[36] = locus YLR403W, strain SFP1, stronger effect = lower value
[37] = locus YML070W, strain DAK1, stronger effect = lower value
[38] = locus YMR001C, strain CDC5, stronger effect = lower value
[39] = locus YMR205C, strain PFK2 (second series), stronger effect = lower value
[40] = locus YMR277W, strain FCP1, stronger effect = lower value
[41] = locus YNL006W, strain LST8, stronger effect = lower value
[42] = locus YNL020C, strain ARK1, stronger effect = lower value
[43] = locus YNL183C, strain NPR1, stronger effect = lower value
[44] = locus YNL207W, strain RIO2, stronger effect = lower value
[45] = locus YNL222W, strain SSU72, stronger effect = lower value
[46] = locus YNL307C, strain MCK1 (second series), stronger effect = lower value
[47] = locus YOL078W, strain AVO1, stronger effect = lower value
[48] = locus YOL136C, strain PFK27, stronger effect = lower value
[49] = locus YOR061W, strain CKA2, stronger effect = lower value
[50] = locus YOR119C, strain RIO1, stronger effect = lower value
[51] = locus YOR231W, strain MKK1, stronger effect = lower value
[52] = locus YOR329C, strain SCD5, stronger effect = lower value
[53] = locus YPL031C, strain PHO85, stronger effect = lower value
[54] = locus YPL153C, strain RAD53, stronger effect = lower value
[55] = locus YPL204W, strain HRR25, stronger effect = lower value
[56] = locus YPL209C, strain IPL1, stronger effect = lower value
[57] = locus YPL256C, strain CLN2, stronger effect = lower value
[58] = locus YPR025C, strain CCL1, stronger effect = lower value
[59] = locus YPR106W, strain ISR1, stronger effect = lower value
[60] = locus YPR111W, strain DBF20, stronger effect = lower value
[61] = strain NNK1, stronger effect = lower value
[62] = strain TSCII, stronger effect = lower value
[63] = locus YAR019C, strain CDC15, stronger effect = lower value
[64] = locus YBR136W, strain MEC1, stronger effect = lower value
[65] = locus YDL101C, strain DUN1, stronger effect = lower value
[66] = locus YDR226W, strain ADK1, stronger effect = lower value
[67] = locus YFL009W, strain cdc4, stronger effect = lower value
[68] = locus YFR019W, strain FAB1, stronger effect = lower value
[69] = locus YJR016C, strain ILV3, stronger effect = lower value
[70] = locus YKL193C, strain SDS22, stronger effect = lower value
[71] = locus YNL161W, strain CBK1, stronger effect = lower value

Measured: normalized growth

O=C(Oc1ccc(C(F)(F)F)cc1[N+](=O)[O-])c1cccc(Cl)c1
inactive: [1] 0.953 | [2] 0.936 | [3] 0.944 | [4] 0.947 | [5] 0.941 | [6] 0.936 | [7] 0.911 | [8] 0.746 | [9] 0.944 | [14] 0.923 | [15] 0.944 | [16] 0.938 | [24] 0.947 | [33] 0.712 | [38] 0.943 | [40] 0.948 | [41] 0.945 | [45] 0.93 | [47] 0.939 | [52] 0.946 | [56] 0.941 | [58] 0.937 | [62] 0.94
active: [10] 0.613 | [11] 0.626 | [12] 0.423 | [13] 0.584 | [17] 0.617 | [18] 0.124 | [19] 0.133 | [20] 0.132 | [21] 0.22 | [22] 0.162 | [23] 0.00246 | [25] 0.141 | [26] 0.132 | [27] 0.638 | [28] 0.248 | [29] 0.134 | [30] 0.623 | [31] 0.645 | [32] 0.662 | [34] 0.21 | [35] 0.556 | [36] 0.0472 | [37] 0.521 | [39] 0.584 | [42] 0.513 | [43] 0.132 | [44] 0.571 | [46] 0.295 | [48] 0.426 | [49] 0.369 | [50] 0.448 | [51] 0.348 | [53] 0.507 | [54] 0.581 | [55] 0.449 | [57] 0.266 | [59] 0.584 | [60] 0.363 | [61] 0.554

Cc1ccc(OCC2SCCN2C(=O)c2ccc(C(F)(F)F)cc2)c([N+](=O)[O-])c1 (stereo unspecified)
inactive: [63] 1.01 | [1] 1.01 | [2] 1.01 | [64] 1.02 | [3] 1.01 | [4] 1.03 | [5] 1.02 | [65] 1 | [6] 1.02 | [7] 1 | [8] 0.998 | [9] 1.02 | [10] 0.986 | [66] 1.01 | [11] 0.981 | [12] 0.955 | [13] 0.985 | [67] 1.02 | [14] 1.01 | [15] 1.01 | [68] 0.97 | [16] 1.01 | [17] 1 | [18] 1.12 | [19] 1.02 | [20] 0.984 | [21] 1.01 | [22] 1.09 | [23] 0.998 | [24] 1.02 | [25] 1.01 | [26] 0.979 | [27] 0.994 | [69] 1.01 | [28] 0.927 | [29] 1.06 | [30] 1 | [31] 1 | [32] 0.996 | [70] 1.02 | [33] 1.04 | [34] 0.97 | [35] 1 | [36] 0.997 | [37] 0.982 | [38] 1.01 | [39] 1 | [40] 1.02 | [41] 1.02 | [42] 1 | [71] 1.01 | [43] 1.06 | [44] 1.02 | [45] 1.01 | [46] 0.993 | [47] 1.01 | [48] 0.965 | [49] 0.978 | [50] 1.05 | [51] 0.955 | [52] 1.02 | [53] 0.992 | [54] 0.987 | [55] 0.99 | [56] 1.01 | [57] 0.962 | [58] 1.01 | [59] 1.01 | [60] 1 | [61] 1.03 | [62] 1

Cc1ccccc1C(=O)Oc1ccc(C(F)(F)F)cc1[N+](=O)[O-]
inactive: [63] 0.961 | [1] 0.969 | [2] 0.964 | [64] 0.962 | [3] 0.966 | [4] 0.975 | [5] 0.947 | [65] 0.979 | [6] 0.964 | [7] 0.964 | [8] 0.864 | [9] 0.969 | [10] 0.965 | [66] 0.982 | [11] 0.937 | [12] 0.883 | [13] 0.941 | [67] 0.96 | [14] 0.965 | [15] 0.972 | [68] 0.979 | [16] 0.963 | [17] 0.934 | [18] 0.894 | [19] 0.807 | [21] 0.836 | [22] 0.951 | [23] 0.79 | [24] 0.97 | [25] 0.831 | [26] 0.868 | [27] 0.899 | [69] 0.968 | [28] 0.891 | [29] 0.948 | [30] 0.925 | [31] 0.879 | [32] 0.874 | [70] 0.971 | [33] 0.956 | [35] 0.909 | [36] 0.908 | [37] 0.891 | [38] 0.969 | [39] 0.898 | [40] 0.962 | [41] 0.977 | [42] 0.893 | [71] 0.971 | [43] 0.861 | [44] 0.956 | [45] 0.955 | [46] 0.823 | [47] 0.969 | [48] 0.869 | [49] 0.879 | [50] 1 | [51] 0.827 | [52] 0.964 | [53] 0.917 | [54] 0.917 | [55] 0.882 | [56] 0.967 | [58] 0.959 | [59] 0.955 | [60] 0.912 | [61] 0.941 | [62] 0.96
active: [20] 0.769 | [34] 0.614 | [57] 0.784

COC(=O)c1sccc1OC(=O)c1c(F)cccc1F
inactive: locus YAL013W, strain DEP1, stronger effect = lower value 0.963 | locus YBR229C, strain ROT2, stronger effect = lower value 0.974 | [65] 0.908 | locus YDR150W, strain NUM1, stronger effect = lower value 0.939 | locus YEL061C, strain CIN8, stronger effect = lower value 1.01 | locus YGR078C, strain PAC10, stronger effect = lower value 0.955 | [20] 0.726 | locus YHR087W, strain rtc3, stronger effect = lower value 1.02 | locus YJR043C, strain POL32, stronger effect = lower value 0.981 | locus YJR075W, strain HOC1, stronger effect = lower value 0.97 | locus YKL190W, strain CNB1, stronger effect = lower value 0.989 | locus YLR039C, strain RIC1, stronger effect = lower value 0.841 | locus YLR058C, strain SHM2 (second series), stronger effect = lower value 0.961 | locus YLR085C, strain ARP6, stronger effect = lower value 0.891 | locus YLR262C, strain YPT6, stronger effect = lower value 0.914 | locus YML094W, strain GIM5, stronger effect = lower value 0.981 | locus YMR219W, strain ESC1, stronger effect = lower value 0.955 | locus YMR263W, strain SAP30, stronger effect = lower value 0.974 | locus YMR307W, strain GAS1, stronger effect = lower value 0.975 | locus YNL153C, strain GIM3, stronger effect = lower value 0.99 | locus YNL298W, strain CLA4 (second series), stronger effect = lower value 0.912 | locus YNL322C, strain KRE1, stronger effect = lower value 0.96 | locus YNR030W, strain Alg12, stronger effect = lower value 0.979 | locus YOL006C, strain TOP1, stronger effect = lower value 0.884 | locus YPL055C, strain LGE1, stronger effect = lower value 0.97 | locus YPL241C, strain CIN2, stronger effect = lower value 0.926 | locus YPR135W, strain CTF4, stronger effect = lower value 0.768
